# Assay results reported in publication PMC7862700, “An all-to-all approach to the identification of sequence-specific readers for epigenetic DNA modifications on cytosine”.
# Experiments:
# Test in all cases: DAPPL (digital affinity profiling via proximity ligation, sequencing); 10 mM Tris-HCl pH 7.5, 50 mM NaCl, 1 mM DTT, 4% glycerol, room temperature, 30 min; GST-TFs on glutathione beads, 16-mer random dsDNA library, 0.1% formaldehyde crosslink after washing; high values mean tight binding
# Conditions in all cases: protein: recombinant; tags: N-terminal GST; dsDNA, one strand shown
# FLI1 = molecular target: T1, FLI1 (Homo sapiens, UniProt Q01543 1-452)
# T1 sequence: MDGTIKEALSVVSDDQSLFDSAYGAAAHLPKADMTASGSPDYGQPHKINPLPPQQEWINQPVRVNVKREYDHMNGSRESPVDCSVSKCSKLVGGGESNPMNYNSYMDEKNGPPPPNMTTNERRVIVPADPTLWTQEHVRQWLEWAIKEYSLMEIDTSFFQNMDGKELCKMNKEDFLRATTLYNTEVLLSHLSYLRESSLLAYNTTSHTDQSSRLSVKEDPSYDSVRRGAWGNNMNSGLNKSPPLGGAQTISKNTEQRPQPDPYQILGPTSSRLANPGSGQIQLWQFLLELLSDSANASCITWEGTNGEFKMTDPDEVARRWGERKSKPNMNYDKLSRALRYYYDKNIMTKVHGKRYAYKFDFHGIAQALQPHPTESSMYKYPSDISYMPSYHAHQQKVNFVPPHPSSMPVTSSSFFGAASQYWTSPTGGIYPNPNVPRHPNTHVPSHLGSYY
# In short: (§1)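 Yeast served to express human transcription factors as GST fusions, which were then captured on glutathione beads and labelled with DNA barcodes. Pooled with a tag-only sample, they were incubated with 200 nmole of a 16-mer random double-stranded DNA library for 30 min at room temperature in Tris/NaCl/DTT/glycerol buffer, washed, crosslinked with 0.1% formaldehyde, ligated by proximity, amplified by PCR and sequenced. Dividing each hexamer's read frequency for a factor by its frequency for the tag-only sample gives the binding signal.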
# ELK1 = molecular target: T2, ELK1 (Homo sapiens, UniProt P19419 1-428)
# T2 sequence: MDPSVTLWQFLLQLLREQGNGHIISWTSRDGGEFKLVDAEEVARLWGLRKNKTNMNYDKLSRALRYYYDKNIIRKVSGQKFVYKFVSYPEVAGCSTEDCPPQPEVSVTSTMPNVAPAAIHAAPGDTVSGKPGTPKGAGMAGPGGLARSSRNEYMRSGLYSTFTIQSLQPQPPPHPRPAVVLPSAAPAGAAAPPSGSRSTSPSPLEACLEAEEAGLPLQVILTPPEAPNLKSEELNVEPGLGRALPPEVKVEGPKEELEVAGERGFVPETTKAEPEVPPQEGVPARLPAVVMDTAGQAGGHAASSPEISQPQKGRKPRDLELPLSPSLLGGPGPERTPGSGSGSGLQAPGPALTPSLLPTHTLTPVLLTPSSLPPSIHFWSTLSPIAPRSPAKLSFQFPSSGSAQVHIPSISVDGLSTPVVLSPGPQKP
# In short: as §1
# GABPA = molecular target: T3, GABPA (Homo sapiens, UniProt Q06546 1-454)
# T3 sequence: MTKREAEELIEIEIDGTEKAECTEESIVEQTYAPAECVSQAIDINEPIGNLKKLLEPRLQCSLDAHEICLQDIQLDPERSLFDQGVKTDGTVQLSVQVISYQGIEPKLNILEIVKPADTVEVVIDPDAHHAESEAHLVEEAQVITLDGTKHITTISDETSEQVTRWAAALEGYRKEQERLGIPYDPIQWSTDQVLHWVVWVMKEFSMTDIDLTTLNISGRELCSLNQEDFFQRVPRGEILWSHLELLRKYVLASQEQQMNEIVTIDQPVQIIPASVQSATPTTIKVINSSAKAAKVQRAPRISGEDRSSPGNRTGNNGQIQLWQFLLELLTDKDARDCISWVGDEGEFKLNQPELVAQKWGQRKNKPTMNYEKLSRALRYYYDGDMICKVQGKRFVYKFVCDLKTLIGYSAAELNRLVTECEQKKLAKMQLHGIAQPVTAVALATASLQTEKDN
# In short: as §1
# ERG = molecular target: T4, ERG (Homo sapiens, UniProt P11308 1-479)
# T4 sequence: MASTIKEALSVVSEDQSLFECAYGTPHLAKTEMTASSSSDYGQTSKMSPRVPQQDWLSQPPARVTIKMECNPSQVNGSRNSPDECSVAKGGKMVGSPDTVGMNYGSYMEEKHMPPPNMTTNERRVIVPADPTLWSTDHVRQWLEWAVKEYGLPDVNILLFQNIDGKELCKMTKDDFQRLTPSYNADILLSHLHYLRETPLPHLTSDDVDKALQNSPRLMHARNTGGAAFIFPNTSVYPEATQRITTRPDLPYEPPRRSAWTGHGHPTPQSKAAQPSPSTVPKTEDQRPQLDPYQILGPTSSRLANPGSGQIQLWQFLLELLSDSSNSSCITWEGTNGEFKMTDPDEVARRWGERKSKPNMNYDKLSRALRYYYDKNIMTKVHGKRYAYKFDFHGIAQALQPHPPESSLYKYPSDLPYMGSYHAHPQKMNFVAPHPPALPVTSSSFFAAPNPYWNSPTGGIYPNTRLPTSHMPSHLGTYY
# In short: as §1
# ELF1 = ELF1 (Homo sapiens, UniProt P32519 1-619)
# Chain of ELF1 (P32519 whole entry): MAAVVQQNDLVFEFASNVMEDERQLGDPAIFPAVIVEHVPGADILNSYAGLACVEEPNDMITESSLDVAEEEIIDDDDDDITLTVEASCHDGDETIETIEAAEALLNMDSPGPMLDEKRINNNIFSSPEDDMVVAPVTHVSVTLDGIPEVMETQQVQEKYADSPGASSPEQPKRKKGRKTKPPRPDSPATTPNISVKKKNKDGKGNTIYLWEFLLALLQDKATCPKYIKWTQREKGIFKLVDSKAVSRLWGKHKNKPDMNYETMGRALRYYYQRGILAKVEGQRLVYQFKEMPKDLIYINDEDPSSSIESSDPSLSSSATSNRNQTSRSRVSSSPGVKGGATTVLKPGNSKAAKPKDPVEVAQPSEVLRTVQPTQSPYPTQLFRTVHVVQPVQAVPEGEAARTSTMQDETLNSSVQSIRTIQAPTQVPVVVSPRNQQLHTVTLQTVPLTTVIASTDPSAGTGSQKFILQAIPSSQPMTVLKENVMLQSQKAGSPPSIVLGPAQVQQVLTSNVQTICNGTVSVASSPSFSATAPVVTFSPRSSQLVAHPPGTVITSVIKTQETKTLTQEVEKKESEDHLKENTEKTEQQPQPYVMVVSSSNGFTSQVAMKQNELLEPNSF
# In short: as §1
# EHF = molecular target: T5, EHF (Homo sapiens, UniProt Q9NZC4 1-300)
# T5 sequence: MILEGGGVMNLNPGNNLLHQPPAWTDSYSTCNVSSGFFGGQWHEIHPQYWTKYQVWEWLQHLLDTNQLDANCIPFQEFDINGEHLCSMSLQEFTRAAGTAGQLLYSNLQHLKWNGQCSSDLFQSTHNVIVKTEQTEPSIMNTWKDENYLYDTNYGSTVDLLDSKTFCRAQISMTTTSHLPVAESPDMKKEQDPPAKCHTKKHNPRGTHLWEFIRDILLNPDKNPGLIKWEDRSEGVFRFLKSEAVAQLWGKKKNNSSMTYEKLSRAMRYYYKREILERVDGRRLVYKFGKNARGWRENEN
# In short: as §1
# SPI1 = SPI1 (Homo sapiens, UniProt P17947 1-270)
# In short: as §1
# SPIB = SPIB (Homo sapiens, UniProt Q01892 1-262)
# Chain of SPIB (Q01892 whole entry): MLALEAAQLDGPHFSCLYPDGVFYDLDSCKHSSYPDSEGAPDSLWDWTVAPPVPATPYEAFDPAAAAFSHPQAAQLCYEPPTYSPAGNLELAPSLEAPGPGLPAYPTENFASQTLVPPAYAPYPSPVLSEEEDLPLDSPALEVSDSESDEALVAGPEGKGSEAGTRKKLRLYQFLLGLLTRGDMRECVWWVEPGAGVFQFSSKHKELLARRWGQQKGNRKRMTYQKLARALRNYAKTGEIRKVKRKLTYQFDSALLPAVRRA
# In short: as §1
# ELK3 = molecular target: T6, ELK3 (Homo sapiens, UniProt P41970 1-407)
# T6 sequence: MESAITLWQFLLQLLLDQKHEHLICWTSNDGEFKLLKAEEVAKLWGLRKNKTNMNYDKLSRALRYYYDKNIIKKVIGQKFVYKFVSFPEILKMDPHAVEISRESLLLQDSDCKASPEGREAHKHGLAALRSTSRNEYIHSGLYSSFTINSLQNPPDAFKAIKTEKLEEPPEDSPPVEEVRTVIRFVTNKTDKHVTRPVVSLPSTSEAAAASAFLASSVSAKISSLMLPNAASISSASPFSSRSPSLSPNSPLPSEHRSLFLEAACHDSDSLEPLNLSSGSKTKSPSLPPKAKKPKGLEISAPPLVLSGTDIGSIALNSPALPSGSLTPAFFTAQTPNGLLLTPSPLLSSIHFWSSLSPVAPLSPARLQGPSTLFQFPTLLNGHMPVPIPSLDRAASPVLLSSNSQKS
# In short: as §1
sequence,measurement,setting,value
CTAGCT,binding signal,FLI1,"1.36 fold enrichment (6-mer frequency, TF over GST control)"
same,binding signal,ELK1,"1.37 fold enrichment (6-mer frequency, TF over GST control)"
same,binding signal,GABPA,"1.3 fold enrichment (6-mer frequency, TF over GST control)"
same,binding signal,ERG,"1.3 fold enrichment (6-mer frequency, TF over GST control)"
same,binding signal,ELF1,"1.31 fold enrichment (6-mer frequency, TF over GST control)"
same,binding signal,EHF,"1.29 fold enrichment (6-mer frequency, TF over GST control)"
same,binding signal,SPI1,"1.33 fold enrichment (6-mer frequency, TF over GST control)"
same,binding signal,SPIB,"1.34 fold enrichment (6-mer frequency, TF over GST control)"
same,binding signal,ELK3,"1.39 fold enrichment (6-mer frequency, TF over GST control)"
